# Screening results from PubChem BioAssay.
# Hits are enriched below; roughly 2.7% of the tested compounds scored in any of these assays.
# KLK7 zymogen act = activators of human kallikrein-7 zymogen; P49862; purified proKLK7, EDANS-DABCYL substrate fluorescence; 100% is mature enzyme control, 0% vehicle; activation, % at 7 µM; 370,000 compounds, 0.9% hits; AID 652039;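 active = activation above the mean of all tested compounds plus 3 SD, computed per campaign excluding outliers beyond control limits, cut at about 13% in these data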
# PfG6PD inh = PfG6PD (Plasmodium falciparum) enzyme inhibition; AID 504690; inhibition, % at 20 µM; PfGluPho enzyme, NADPH resazurin-diaphorase fluorescence; 350,000 compounds, 0.78% hits;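 active = inhibition reaching at least a set limit at 20 µM in the primary screen, cut at about 59% in these data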;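 also: 0% = DMSO wells with substrate and 100% = DMSO wells lacking glucose-6-phosphate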
# FAS-TE inh = inhibitors of human fatty acid synthase thioesterase domain | recombinant FAS-TE, OMFH fluorogenic substrate, fluorescence endpoint | 360,000 compounds, 0.67% hits | P49327 | inhibition, % at 15 µM;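 active = compounds whose normalised, plate-corrected inhibition of enzyme fluorescence in the single-dose primary screen is 50% or more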;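 also: 0% = DMSO with enzyme and 100% = substrate without enzyme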
# Neddyl block = inhibitors of human cullin neddylation. calls only at 25 µM. AID 651699. 360,000 compounds, 0.58% hits. TR-FRET cullin neddylation, biochemical; in the data active = inhibition above about 36%
# Target sequence (P61081 whole entry, looked up): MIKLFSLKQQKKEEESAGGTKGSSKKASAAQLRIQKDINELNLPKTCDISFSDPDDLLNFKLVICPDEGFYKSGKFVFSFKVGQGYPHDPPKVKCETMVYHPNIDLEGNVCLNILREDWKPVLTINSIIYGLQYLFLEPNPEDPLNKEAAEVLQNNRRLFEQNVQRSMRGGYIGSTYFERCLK
# Target sequence (Q13564 whole entry, looked up): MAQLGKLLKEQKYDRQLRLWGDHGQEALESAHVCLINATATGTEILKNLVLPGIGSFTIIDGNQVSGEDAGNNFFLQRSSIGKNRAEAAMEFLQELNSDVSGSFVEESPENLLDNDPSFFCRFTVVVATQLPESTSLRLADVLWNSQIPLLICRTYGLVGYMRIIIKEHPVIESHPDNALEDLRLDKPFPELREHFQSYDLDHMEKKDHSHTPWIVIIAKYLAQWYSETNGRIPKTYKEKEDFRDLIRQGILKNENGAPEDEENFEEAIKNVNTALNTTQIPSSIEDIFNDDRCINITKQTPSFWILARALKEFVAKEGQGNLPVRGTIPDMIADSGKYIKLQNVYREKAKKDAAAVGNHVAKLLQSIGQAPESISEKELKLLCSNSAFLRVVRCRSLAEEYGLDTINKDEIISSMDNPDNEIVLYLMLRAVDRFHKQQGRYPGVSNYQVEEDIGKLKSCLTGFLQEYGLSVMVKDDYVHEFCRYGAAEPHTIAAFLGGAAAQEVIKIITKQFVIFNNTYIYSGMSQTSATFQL
# Neddyl inh conf = confirmation of human cullin neddylation inhibitors; shares compounds with Neddyl block; TR-FRET cullin neddylation biochemical assay; 1,800 compounds, 13% hits; calls only at 25 µM; AID 652217; in the data active = inhibition above about 40%;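 also: neddylation substrate is the cullin 1 ring ligase complex with SKP2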
# Active calls of the source: *; i = inactive; / = no result shown; + = active, no number.
SMILES,KLK7 zymogen act,PfG6PD inh,FAS-TE inh,Neddyl block,Neddyl inh conf
COC(=O)C1CN(Cc2cn(CCOC(C)=O)nn2)CCS(=O)(=O)N1Cc1ccc(C)cc1 (stereo unspecified),0.7,/,/,/,/
CC1CCN(C(=O)c2[nH]cnc2C(=O)NCc2ccccc2)CC1,0.5,-5.3,-6.7,i,/
CC(=NNC(=S)N1CCCCC1)c1cccc(C)n1,0.9,34.4,-9.2,i,/
O=c1[nH]cnc2sc3c(c12)CCN(Cc1ccccc1)C3,12.2,8.3,3.6,+,i
CCOC(=O)CC[C@@]1(C(=O)OCC)C[C@@H](CC(=O)N2CCOCC2)C(=O)N2CCCC=C21,-0.1,/,/,/,/
CSc1ccccc1CNC(=O)C1(C)CCCN1CC(C)C (stereo unspecified),0.9,/,-3.8,i,/
CN(/N=C/c1cccnc1)c1cnc2ccccc2n1,-85.0,16.9,-1.6,+,i
O=C(Cc1cc(C(F)(F)F)cc(C(F)(F)F)c1)Nc1c(-c2ccccc2)[nH][nH]c1=O,-0.4,/,/,i,/
Cc1ccc(-c2cc(NC=O)c3ncc(-c4cccc(C(=O)N(C)C)c4)n3c2)cc1,-2.0,/,6.9,i,/
Cc1cc(C)c2oc(=O)cc(CN3CCOCC3)c2c1,0.6,-3.3,-2.0,i,/
Cc1ccc(-c2cc(C(=O)NN=Cc3ccc(F)cc3)[nH]n2)cc1C,-1.1,/,/,/,/
Cc1nc(C(=O)O)cc2c1[nH]c1ccccc12,58.6*,-2.8,-5.8,/,/
Cc1cc(-c2ccccc2)[nH]c(=O)c1C#N,-14.4,-2.2,0.6,+,/
c1coc(C2Nc3ccccc3C3OCCC23)c1 (stereo unspecified),0.9,14.9,-6.3,+,i
O=C(c1nc2nc(-c3ccc(Cl)cc3)cc(C(F)(F)F)n2n1)N1CCOCC1,1.9,-13.5,-6.8,+,i
CCOC(=O)N1CCC(Nc2ncnc3c2cnn3-c2ccccc2)CC1,0.1,3.8,-6.6,i,/
CCn1cc(C2C3=C(CC(C)(C)CC3=O)N(c3ccc(C)cc3)C3=C2C(=O)CC(C)(C)C3)c(C)n1,-0.7,-0.7,-4.0,i,/
c1ccc(-c2cc3c(-n4cccc4)ncnc3o2)cc1,-0.9,14.7,16.0,+,i
CCCn1cnc2c(c1=O)c1nc3ccccc3nc1n2CCc1ccccc1,0.1,2.2,-4.1,+,i
CN(C)CCNc1nc(-c2ccco2)c2c(c1C#N)CC(C)(C)OC2,10.2,-6.2,-6.7,+,+
COC(=O)[C@H](CC(C)C)N1Cc2nnn(CC3CCCCC3)c2-c2cc(F)ccc2S1(=O)=O,0.4,/,/,/,/
CC(=O)c1cc(-c2ccccc2S(=O)(=O)NC(C)(C)C)c(=O)n2c1CCC2,-0.1,/,/,/,/
COc1cc2c(cc1OC)C(COc1ccc(C(C)C)cc1)NCC2 (stereo unspecified),1.2,1.4,-4.7,+,i
Cc1ccc2nc(-c3cccc(S(=O)(=O)N(C)C)c3)cn2c1,0.0,50.2,0.2,i,/
COC(=O)[C@]12C[C@H](CC(=O)N3CCCC3)C(=O)N(Cc3cccc4ccccc34)C1=C[C@H](C1CCCC1)O[C@@H]2C,0.2,/,/,/,/
SMILES,KLK7 zymogen act,PfG6PD inh,FAS-TE inh,Neddyl block,Neddyl inh conf
CC(C)Cn1c2nc3ccccc3nc2c2c(=O)n(CCN3CCOCC3)cnc21,-1.0,-4.4,-3.6,+,i
COC(=O)[C@]12C[C@H](CC(=O)N3CCOCC3)C(=O)N(CCc3ccc(OC)c(OC)c3)C1=C[C@H](C(C)C)O[C@@H]2C1CC1,0.0,/,/,/,/
COC(=O)C1C(O)=C(C(C)=Nc2cccc3ccccc23)C(=O)CC1(C)C (stereo unspecified),-4.1,25.4,2.7,+,i
COc1ccc(OC)c(NC=C2C(=O)OC3(CCCCC3)OC2=O)c1,-18.7,6.5,6.7,+,i
CCCCCCCCCC[n+]1cccc2c3ccccc3ccc21,-12.6,8.4,-4.5,+,/
Cc1nn(C)cc1C(C)NC(=O)c1cc(COc2cccc3cnccc23)on1 (stereo unspecified),7.2,-1.0,0.5,+,+
COc1ccc(CCN=Cc2c(C)[nH]n(-c3ccc([N+](=O)[O-])cc3)c2=O)cc1OC,-0.3,7.8,-7.4,i,/
CCOC(=O)c1snc2c(=O)[nH]cnc12,-116.2,-16.2,-10.2,+,i
CCOCCCn1c(C)nc2c(c1=O)c1nc3ccccc3nc1n2CCC1=CCCCC1,-5.8,32.2,10.0,+,i
CC(=O)Cn1c2ccccc2n2nc(CCC(=O)O)c(=O)nc12,2.4,2.7,-5.6,/,/
C/C(=N\NC(=O)CO/N=C(\C)c1cccs1)c1ccc(N)cc1,-0.2,-6.7,-2.4,i,/
O=C(O)[C@@H]1Cc2c([nH]c3ccccc23)C2CCC(=O)N21 (stereo partly specified),1.6,14.0,-6.5,+,i
Cc1nn(CCC#N)c(NC(=O)c2ccc(Cl)cc2Cl)c1P(=O)(Nc1ccc([N+](=O)[O-])cc1)N1CCOCC1 (stereo unspecified),-0.1,-18.9,51.6*,i,/
Cc1cc(C)cc(N(CC(=O)NC2CCCC2)C(=O)C2(C)CC(=O)N=C3C=CC=CN32)c1 (stereo unspecified),0.4,-13.1,-3.0,+,+
O=S(=O)(CC1NCc2cc(F)ccc21)NCCc1ccccc1 (stereo unspecified),-0.3,/,/,/,/
COC(=O)[C@H]1C[C@@]2(c3ccccc3)c3ccccc3N(S(=O)(=O)c3ccccc3)[C@H]2N1,-0.1,/,/,/,/
O=c1c2ccccc2c(/C=N/c2nnc(Cc3ccccc3)s2)c(O)n1-c1ccc(Cl)cn1,0.8,-32.4,45.0,i,/
Cc1ccc(C2NC(=O)c3c(sc4c3CCN(C)C4)N2)o1 (stereo unspecified),10.6,20.1,-10.9,+,i
COC(=O)C1CN(Cc2cn(Cc3ccc(C)cc3)nn2)CCS(=O)(=O)N1Cc1ccc(Cl)cc1 (stereo unspecified),-1.0,/,/,/,/
Cc1nc(C(=O)NCCCO)cc2c1[nH]c1ccccc12,9.2,18.7,-0.2,+,i
COc1ccc(C2c3[nH]c4ccccc4c3CCN2Cc2ccoc2)c(F)c1 (stereo unspecified),1.9,-1.8,15.0,+,i
Brc1ccc(Nc2nc(-c3cccnc3)cs2)cc1,-0.2,47.7,10.5,i,/
O=C(/C=C/c1cc[n+](CC(=O)c2ccc3cccc4c3c2CC4)cc1)c1ccc2cccc3c2c1CC3,/,72.8*,3.4,i,/
CCc1ccc(-c2cc(C(=O)Nc3c(C)n(C)n(-c4ccccc4)c3=O)c3ccccc3n2)s1,/,4.8,16.6,+,i
COc1ccc(/C=N/NC(=O)c2sccc2C)c2ccccc12,-0.5,-8.5,-2.6,+,i
CSc1ccc(/C=N/NC(=O)c2ccc(-n3cnnn3)cc2)cc1,0.5,4.1,-4.8,+,i
CCOc1cc(/C=N/NC(=O)N/N=C/c2ccc(O)c(OCC)c2)ccc1O,0.3,30.4,/,/,/
O=c1oc2cccnc2n1CCS(=O)(=O)c1ccc(F)cc1,-0.8,-15.4,-3.2,+,i
